sPLA2-III inh – Inhibits HGIII-sPLA2 liposome hydrolysis, primary screen. AID 743126. hit rate 0.56% among 370,000. inhibition, % at 12.2 µM. QFRET BODIPY PC-A2 liposome hydrolysis, fluorescence. Q9NZ20;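 active = inhibition above mean plus 3 SD of compounds lying within the high and low control bounds, cut at about 19% in these data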
Target sequence (Q9NZ20 whole entry, looked up): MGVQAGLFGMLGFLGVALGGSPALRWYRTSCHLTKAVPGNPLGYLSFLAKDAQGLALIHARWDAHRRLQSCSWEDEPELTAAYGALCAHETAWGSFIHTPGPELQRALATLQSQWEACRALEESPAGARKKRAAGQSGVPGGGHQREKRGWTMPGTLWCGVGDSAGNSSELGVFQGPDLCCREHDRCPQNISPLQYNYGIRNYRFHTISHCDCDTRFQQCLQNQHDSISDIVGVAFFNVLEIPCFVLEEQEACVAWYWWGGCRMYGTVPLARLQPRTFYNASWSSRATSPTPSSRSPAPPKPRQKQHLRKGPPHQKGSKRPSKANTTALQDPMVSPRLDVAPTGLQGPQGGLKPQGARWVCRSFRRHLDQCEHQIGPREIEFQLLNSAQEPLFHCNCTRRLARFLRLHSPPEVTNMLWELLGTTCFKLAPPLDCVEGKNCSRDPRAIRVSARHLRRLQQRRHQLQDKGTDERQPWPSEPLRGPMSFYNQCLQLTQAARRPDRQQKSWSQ
SKN-1 inh – blocks SKN-1 activity in C. elegans; C. elegans VP596 Pgst-4::GFP/RFP ratio, acrylamide-induced, 24 h; inhibition, % at 21.8 µM; AID 624304; hit rate 0.49% among 360,000;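 active = interference check ratio from 0.5 to 1.5 plus GFP to RFP signal ratio inhibition reaching or exceeding a fixed threshold, cut at about 30% in these data, passing the limit was not always enough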
SUMO Mot1 rescue – SUMOylation pathway inhibition by Mot1-301 growth rescue; growth rescue, % at 18.8 µM; hit rate 1% among 320,000; AID 2716; S. cerevisiae Mot1-301 growth rescue, ATP luminescence, 38.5C; percent above DMSO median, 100 means doubled;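 active = every valid replicate shows activation above 250% relative to neutral control wells; inactive = the rest, any valid replicate at or below 250%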
Efflux pump inh – blocks antifungal efflux pumps in multiplex yeast assay. S. cerevisiae Candida pump triplex, Nile Red efflux. inhibition, % at 10 µM. hit rate 0.44% among 330,000. AID 485275;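 active = plate passing quality check with inhibition over a set limit, or well fluorescence over plate mean plus 4 SD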;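 also: Nile Red retained in pooled yeast measured as flow cytometry median fluorescence; higher means more Nile Red kept so more efflux inhibition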
Each line names hits and unclear results; the compound was inactive in the other large screens. Hits are enriched below; roughly 2.2% of the tested compounds scored in any of these assays.

CC(C)c1ccc(NCCC(=O)c2cccs2)cc1	sPLA2-III inh 27
COc1ccc(CC(=O)NCc2ccc3c(c2)cc(C)n3C)cc1	SKN-1 inh 50
CC1SC(=Nc2ccccc2)N(S(=O)(=O)c2ccccc2)C1=O (centres undefined)	none
CN1OC[C@@H]2CN(Cc3ccccc3)[C@H](c3cccc(-c4ccccc4)c3)C[C@@H]21	none (no result: SUMO Mot1 rescue, Efflux pump inh)
CCOC(=O)c1c(C)c(C)n2c1NC(=O)C2	SKN-1 inh 46 (no result: SUMO Mot1 rescue, Efflux pump inh)
Cc1cccc(OC(C)C(=O)Nc2ccc(N3CCCCC3)cc2)c1 (centres undefined)	none
Clc1ccc(N2CCN(/N=C/c3cccnc3)CC2)cc1	SKN-1 inh 66
Cc1cc2cc(CNC(=O)c3ccc(S(=O)(=O)N4CCCC4)cc3)ccc2n1C	SKN-1 inh 46
O=C(Nc1ccccc1)c1cccc(C(=O)Nc2ccccc2)n1	none
O=C(CSc1nc2ccccc2nc1N1CCCCC1)N1CCN(C(c2ccccc2)c2ccc(Cl)cc2)CC1 (centres undefined)	none (no result: SKN-1 inh, SUMO Mot1 rescue, Efflux pump inh)
O=C1c2ccccc2OC2(C=Cc3ccccc3O2)N1Cc1ccccc1 (centres undefined)	SKN-1 inh 40
CCOc1ccc(N2C(=O)Nc3ccc(Br)cc3C2(O)C(=O)NCCN(C)C)cc1 (centres undefined)	none
CCOc1nc(-c2ccncc2)nc2ccccc12	SKN-1 inh 39
COC(=O)c1c(C(=O)c2ccc(Br)cc2)n(C)c2ccccc12	none
Cc1ccc(N/C=C/C(=O)c2cccs2)cc1	SKN-1 inh 42
COCCn1c(SCC(=O)Nc2cccc(C)c2)nnc1C(C)C	SKN-1 inh 37
NC(=O)C1CCN(c2ncc(Br)cn2)CC1	none (no result: SKN-1 inh, SUMO Mot1 rescue, Efflux pump inh)
CC(C)OC(=O)CSc1nnnn1-c1ccc2c(c1)OCCO2	SKN-1 inh 45
NC(=O)c1ncn([C@@H]2O[C@H](C(=O)N3CCCN(Cc4ccccc4F)CC3)[C@@H](O)[C@H]2O)n1	none (no result: SKN-1 inh, SUMO Mot1 rescue, Efflux pump inh)
Cc1oc(C)c2c(=O)ccc3c(c12)OC(N)=C(C#N)C3c1ccccc1 (centres undefined)	SKN-1 inh 48
CCOC(=O)c1sc2nc3c(SCC(=O)O)cc(C(=O)c4cc(F)ccc4O)cn3c(=O)c2c1C	none
O=C(NC(=S)Nc1ccc(O)cc1)c1cncc(Br)c1	sPLA2-III inh 22
CCCCC(=O)NCc1ccc2c(c1)cc(C)n2C	SKN-1 inh 50
Cc1c(C#N)c(O)[nH]c(=O)c1N=Nc1ccc(S(N)(=O)=O)cc1	SKN-1 inh 38
CC(=O)Nc1nc2ccc(Br)cc2s1	SKN-1 inh 35
Cc1c(Cl)cnc(NC(=O)COC(=O)/C=C/c2ccco2)c1Cl	none (no result: SUMO Mot1 rescue, Efflux pump inh)
Cc1cc(/C=C(\C#N)C(=O)Nc2ccc(F)cc2)c(C)n1-c1ccc(N2CCOCC2)c([N+](=O)[O-])c1	SKN-1 inh 38
O=[N+]([O-])c1cc(C=NN2CCN(Cc3ccccc3Cl)CC2)ccc1Cl	none (no result: SKN-1 inh, SUMO Mot1 rescue, Efflux pump inh)
Cc1ccc([C@@H]2CC=C(C(=O)O)[C@H](c3ccc(Cl)cc3)N2S(=O)(=O)c2ccccc2C)cc1	SUMO Mot1 rescue 255
COc1cccc(/C=c2\s/c(=C/C(=O)c3ccc(C)cc3)[nH]c2=O)c1OC	none
COc1ccc(-c2oc3cccnc3c2-c2ccc(OC)nc2)cc1	none
CC[C@]12CCCN3CCc4c(n(c5ccccc45)C(=O)C1)[C@@H]32	none
COc1ccc(NC(=O)c2cc(C3CCCCN3S(=O)(=O)Cc3ccccc3)on2)c(C)c1 (centres undefined)	none (no result: SUMO Mot1 rescue, Efflux pump inh)
Cc1nn(C)c(Cl)c1CN1CCN(CC(C)C)C(CCO)C1 (centres undefined)	none
CC(=NNC(=O)c1ccncc1)c1ccc2ccccc2c1O	sPLA2-III inh 20 (no result: SUMO Mot1 rescue, Efflux pump inh)
COc1ccc2c(c1)OC/C(=C/c1cccs1)C2=O	SKN-1 inh 54 (no result: SUMO Mot1 rescue)
CCc1ccc(-n2c(SCC(=O)Nc3cc(C)[nH]n3)nc3[nH]ncc3c2=O)cc1	SKN-1 inh 39 (no result: SUMO Mot1 rescue)
O=C(/C=C/c1ccco1)NC1CCCC1	SUMO Mot1 rescue 693
COCC(=O)NCC1CCN(C(=O)C(=O)c2cccs2)CC1	none (no result: SKN-1 inh, SUMO Mot1 rescue, Efflux pump inh)
O=C1CC(Cc2ccccc2)C(=O)N1Cc1ccco1 (centres undefined)	none (no result: sPLA2-III inh)
COC(=O)c1c(-c2ccccc2)noc1-c1ccccc1	SKN-1 inh 45
CN(C)c1ccc(C=NNc2ccccn2)c(Cl)c1	none (no result: SUMO Mot1 rescue, Efflux pump inh)
CCCNC(=O)c1ccc2snnc2c1	SKN-1 inh 36
CCCS(=O)(=O)NCc1ccc2c(c1)cc(C)n2C	SKN-1 inh 53
O=C1OCCC1Sc1nnc(-c2ccc3c(c2)OCO3)n1-c1ccccc1 (centres undefined)	SUMO Mot1 rescue 340
CC1CCN(S(=O)(=O)c2nnc(NC(=O)COc3ccccc3)s2)CC1	SUMO Mot1 rescue 292
Cc1cc2cc(CNC(=O)c3ccc(S(=O)(=O)N4CCCCC4)cc3)ccc2n1C	SKN-1 inh 62
CN1OC[C@@H]2CN(C(=O)c3ccc(C#N)cc3)[C@H](c3cccc(Br)c3)C[C@@H]21	none (no result: SKN-1 inh, SUMO Mot1 rescue, Efflux pump inh)
Cc1cc(N2CCN(C)CC2)nc2ccc(NC(=S)N3CCN(c4ccc(Cl)cc4)CC3)cc12	SUMO Mot1 rescue 539
c1ccc2sc(-c3ccncc3)nc2c1	SKN-1 inh 39
CS(=O)(=O)Nc1ccc(C(=O)Nc2ccccc2C(=O)N2CCCC2)cc1	SUMO Mot1 rescue 545
C=CCNc1nc(-c2ccc(Cl)cc2)cs1	SKN-1 inh 43
COc1ccc(C(=O)N2CCN(c3ccccc3OC)CC2)cc1	none
CCOC(=O)C1CCN(CC(O)COC(CC)c2ccccc2)CC1 (centres undefined)	SUMO Mot1 rescue 308
Cc1ccc(C(=O)OC(C)C(=O)NCc2ccc3c(c2)OCO3)cc1S(=O)(=O)N1CCOCC1 (centres undefined)	none
Cc1cc2cc(CNC(=O)C3CC3)ccc2n1C	SKN-1 inh 40
CC(Cl)C(=O)NN=C(c1ccccc1)c1ccccc1 (centres undefined)	SUMO Mot1 rescue 468
Cc1ccc(NS(=O)(=O)c2ccc(NS(=O)(=O)c3cccs3)cc2)cc1	SUMO Mot1 rescue 302
N#C/C(=N/Nc1ccc(OC(F)(F)F)cc1)C(N)=S	SKN-1 inh 54
Cc1c(C#N)c2n(c1C)CCCC(=O)N2	none (no result: SUMO Mot1 rescue, Efflux pump inh)
O=C(O)c1cnc2ccccc2n1	SKN-1 inh 37
Cc1ccc(-c2nnc(SCC(=O)N/N=C/c3ccccc3C(=O)O)n2C2CCCCC2)cc1	none
Cc1c(C2(O)CCCCC2)[nH]c2ccc(C(F)(F)F)cc12	SUMO Mot1 rescue 301
CCOC(=O)[C@]12CCCC=C1N(Cc1cccc3ccccc13)C(=O)[C@H](CC(=O)NCc1ccc(OC)c(OC)c1)C2	none (no result: SUMO Mot1 rescue, Efflux pump inh)
C=CCn1c(CSc2nc3ccccc3s2)nnc1SCC(=O)NCCN1CCOCC1	none
CCn1c(CCC(=O)Nc2nc3c(s2)CCCC3)nc2cc(S(=O)(=O)N(C)C)ccc21	SKN-1 inh 54
O=C(/C=C\Nc1cccc(F)c1)c1cccs1	SKN-1 inh 69
CC(C)(C)OC(=O)NNC(=O)c1cccs1	none
c1csc(-c2noc(COc3ccc4c(c3)CCCC4)n2)c1	SKN-1 inh 38
Nc1[nH]c(C(=O)c2ccccc2)c(-c2ccccc2Cl)c1C(=O)NCCc1c[nH]c2ccccc12	none (no result: SKN-1 inh, SUMO Mot1 rescue, Efflux pump inh)
Cc1cc(NS(=O)(=O)c2ccc(NC(=O)/C=C/c3ccccc3)cc2)nc(C)n1	none
CC(=O)n1cc(Nc2ccc([N+](=O)[O-])cc2)c2ccccc21	none (no result: SUMO Mot1 rescue)
CCC1CCCCN1CCNC(=O)CNS(=O)(=O)c1ccc2nc(C)sc2c1 (centres undefined)	SUMO Mot1 rescue 315

High-throughput results (PubChem BioAssay)
